From PubChem BioAssay (NCATS)
Values joined by “and” are separate entries in the source; they are usually repeats but may differ in a detail not shown here. Equal entries are not always repeated. Records with an inconclusive call do not appear. Active and inactive are the calls of the source. Unless noted, the call rests on the fitted dose curve; in most records, active means well fitted curve in the direction sought with a large enough effect; inconclusive means small, poorly fitted or top-dose-only effect, or another doubt; inactive means no such curve, though single readings can be large; an effect the other way counts as inactive or inconclusive.

Columns and labels:
[1] = Cell Viability - MRC5 (AID 434; calls by dose curve;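 further: potency means the concentration at half of the fitted maximal effect; potency reflects cytotoxicity seen as loss of intracellular ATP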); details: MRC5 lung fibroblast viability, qHTS
Method in brief: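 MRC5 normal human lung fibroblasts, 1500 cells/well, exposed to compound for 40 hr at 37 C. Cellular ATP was read by CellTiter-Glo luminescence; data normalized to DMSO and 100 uM tamoxifen, with AC50 from Hill fits.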

[2] = Cellular Toxicity (caspase-3) HepG2 (AID 654); details: HepG2 caspase-3 activation, luminescence; series mostly up to 92.2 µM;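 further: cells exposed to compound for 16 hours before reading; 0% = DMSO alone and 100% = caspase signal from 100 µM tamoxifen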
Method in brief: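 HepG2 cells (1500/well) in complete medium were treated with compounds for 16 hr at 37 °C. Caspase-3/7 activity was then read as luminescence from peptide-aminoluciferin cleavage. AC50 came from Hill fits, normalized to DMSO and 100 uM tamoxifen.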

[3] = Cellular Toxicity (caspase-3) HUV-EC-C (AID 656); details: HUV-EC-C cells, caspase-3 activation (apoptosis); series mostly up to 92.2 µM
Method in brief: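 HUV-EC-C endothelial cells, 1000/well, were pre-incubated 5 hr at 37°C, then exposed to compounds for 16 hr at 37°C. Caspase-Glo 3/7 luminescence was read after 20 min at room temperature. AC50 came from Hill fits, normalized to DMSO and 100 uM tamoxifen.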

[4] = Cellular Toxicity (caspase-3) SHSY5Y (AID 657); details: SH-SY5Y caspase-3 activation; series mostly up to 91.7 µM
Method in brief: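 SH-SY5Y human neuroblastoma cells (1500/well) were treated with compounds for 16 h at 37 °C, then Caspase-Glo 3/7 luminescence was read after 1 h at room temperature. Data normalized to DMSO and 10 uM staurosporine; AC50 from Hill fits.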

[5] = Cellular Toxicity (caspase-3) MRC-5 (AID 659); details: MRC-5 cells, luminescence, normalized: DMSO 0%, 10 µM staurosporine 100%; series mostly up to 91.7 µM
Method in brief: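 MRC-5 human normal lung fibroblasts, 1500 cells/well, treated 16 h at 37 °C in complete medium. Caspase 3/7 measured by Caspase-Glo luminescence after 1 h at room temperature. Normalized to DMSO and 10 uM staurosporine; AC50 from Hill fit.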

[6] = Cellular Toxicity (caspase-3) Mesangial (AID 660); details: mesangial cells, normalized: DMSO 0%, 100 µM tamoxifen 100%; series mostly up to 91.7 µM
Method in brief: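 Human renal glomerular mesangial cells (1000/well) were treated with compounds for 16 h at 37 °C in complete medium, then caspase 3/7 activity was read by Caspase-Glo luminescence. Data were normalized to DMSO and 100 uM tamoxifen; AC50 from Hill fits.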

[7] = Cellular Toxicity (caspase-3) SK-N-SH (AID 661); details: SK-N-SH caspase-3 activation, qHTS, DMSO as zero, staurosporine as full; series mostly up to 91.7 µM
Method in brief: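 SK-N-SH human neuroblastoma cells (1500/well) were treated with compounds for 16 hr at 37 °C in complete medium; caspase 3/7 activity was read by Caspase-Glo luminescence. AC50 came from Hill fits of data normalized to DMSO and 10 uM staurosporine.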

[8] = Cellular Toxicity (caspase-3) H-4-II-E (AID 663); details: H-4-II-E rat hepatoma; Potency: caspase-3 activation; series mostly up to 92.2 µM;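 further: cells exposed to compound for 16 hr before readout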
Method in brief: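 Rat hepatoma H-4-II-E cells (1500/well) plated 5 hr, then exposed to compound titrations for 16 hr at 37 °C. Caspase-Glo 3/7 luminescence read after 20 min at RT; data normalized to DMSO and 100 uM tamoxifen, AC50 from Hill fits.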

[9] = Cellular Toxicity (caspase-3) N2a (AID 665); details: N2a cells, luminescence, normalized: DMSO 0%, 10 µM staurosporine 100%; series mostly up to 92.2 µM;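 further: compound exposure lasted 16 h at 37 °C before readout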
Method in brief: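 Mouse N2a neuroblastoma cells (1500/well) were treated with compounds for 16 h at 37 °C, then caspase-3/7 activity was read by Caspase-Glo luminescence after 1 h at room temperature. Data were normalized to DMSO and 10 uM staurosporine; AC50 from Hill fits.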

[10] = Cellular Toxicity (caspase-3) NIH 3T3 (AID 666); details: NIH 3T3 caspase-3 activation, apoptosis/toxicity, 0% DMSO, 100% is 100 µM tamoxifen; series mostly up to 92.2 µM;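 further: caspase signal read after 16 h compound exposure; 0% = DMSO basal and 100% = 100 µM tamoxifen stimulation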
Method in brief: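 Mouse NIH 3T3 fibroblasts (1000 cells/well) were treated with compound for 16 hr at 37°C in complete medium; caspase-3/7 activity was read by Caspase-Glo luminescence. Normalized to DMSO and 100 uM tamoxifen; AC50 from Hill fits.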

[11] = Cellular Toxicity (caspase-3) Renal Proximal Tubule (AID 667); details: renal proximal tubule cells, primary cells freshly taken from rat; Potency: caspase-3 activation; series mostly up to 91.7 µM;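 further: cells exposed to compound for 16 hours at 37 °C before detection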
Method in brief: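 Primary rat proximal tubule cells, 1000/well, 5 h plating at 37 °C, then compound 16 h at 37 °C. Caspase-Glo 3/7 reagent, 1 h RT, luminescence. Normalized to DMSO (basal) and 10 uM staurosporine (100%); Hill-fit AC50.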

[12] = MultiTox-Fluor Cytotoxicity Assay - LYMP1-001 - Dead Cells (AID 946); details: LYMP1-001 lymphoblastoid cells, dead-cell protease fluorescence; series mostly up to 92.2 µM;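 further: 0% = DMSO and 100% = tetraoctylammonium bromide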
Method in brief: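 AC50 from Hill fit of concentration-response; data normalized to DMSO (basal) and 15 uM tetraoctylammonium bromide (100%). LYMP1-001 lymphoblastoid cells, 2500/well, 16 hr compound at 37 C; dead-cell protease fluorescence, Ex/Em 485/520.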

[13] = Cell Viability - LYMP1-002 - Assay at 16 hr (AID 948); details: LYMP1-002 lymphoblastoid cell viability; series mostly up to 92.2 µM;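 further: 0% = DMSO alone and full effect = 92 µM tetraoctylammonium bromide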
Method in brief: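 Human lymphoblastoid cells (LYMP1-002), 2500/well, were preincubated 5 hr at 37 C, then exposed to compounds for 16 hr at 37 C in complete medium. Cellular ATP was read by CellTiter-Glo luminescence after 30 min at room temperature; AC50 from Hill fits.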

[14] = MultiTox-Fluor Cytotoxicity Assay - LYMP1-002 - Live Cells (AID 955); details: LYMP1-002 lymphoblastoid live-cell protease fluorescence viability; series mostly up to 46.1 µM; further: on the % scale 0 is the no-effect control and ±100 the full control effect
Method in brief: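 Human lymphoblastoid LYMP1-002 cells, 2500/well in complete medium, rested 5 hr at 37 C, then exposed to compounds for 16 hr at 37 C. Live-cell protease cleavage of GF-AFC read by fluorescence (Ex/Em 405/510) after 60 min at room temperature; AC50 from Hill fits.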

[15] = MultiTox-Fluor Cytotoxicity Assay - LYMP1-003 - Live Cells (AID 962); details: LYMP1-003 lymphoblastoid cells, MultiTox-Fluor live-cell protease fluorescence; series mostly up to 92.2 µM;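 further: 0% = DMSO only and full loss = 92 µM tetraoctylammonium bromide; cytotoxic hits lower the live-cell protease signal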
Method in brief: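 LYMP1-003 human lymphoblastoid cells (2500/well) in complete medium were preincubated 5 hr at 37 C, then exposed to compounds for 16 hr at 37 C. Live-cell protease cleavage of GF-AFC read by fluorescence (Ex/Em 405/510); AC50 from Hill fits.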

[16] = Cell Viability - LYMP1-003 - Assay at 24 hr (AID 963); details: LYMP1-003 lymphoblastoid cell viability; series mostly up to 92.2 µM;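 further: plate controls were DMSO only for no effect and tetraoctylammonium bromide positive control for full effect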
Method in brief: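 Human lymphoblastoid LYMP1-003 cells (2500/well) were rested 5 hr at 37 C, then exposed to compounds in complete medium for 24 hr at 37 C. Cellular ATP was quantified by CellTiter-Glo luminescence, and AC50 values came from Hill fits of concentration-response data.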

[17] = Cell Viability - LYMP1-002 - Assay at 24 hr (AID 993); details: LYMP1-002 lymphoblastoid cells viability; series mostly up to 92.2 µM; further: on the % scale 0 is the no-effect control and ±100 the full control effect
Method in brief: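 Human lymphoblastoid LYMP1-002 cells, 2500/well in complete medium, were treated with compounds for 24 h at 37 C; intracellular ATP was read by CellTiter-Glo luminescence. AC50 values came from Hill-equation fits of qHTS concentration-response data.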

[18] = qHTS Assay for Identification of Small Molecule Inducers of Hypoxia Response (AID 2120; active means well fitted curve in the direction sought with a large enough effect in the signal ratio, with a control signal flat, not every such curve was filed as active; the % refers to the signal ratio; further: 0% is about no effect); details: hypoxia response reporter cells, beta-lactamase ratio readout; series mostly up to 104 µM
Method in brief: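 HRE-beta-lactamase reporter in CellSensor HRE-bla ME-180 cells, 2500 cells/well in Opti-MEM with 0.5% dialyzed FBS; compounds tested as titration series, 17 h at 37 degrees C. CCF4 substrate 2.5 h at room temperature; AC50 from 460/530 nm ratio.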

[19] = target: Peroxisome proliferator-activated receptor alpha (Homo sapiens) (UniProt Q07869); test: qHTS assay for small molecule agonists of the peroxisome proliferator-activated receptor alpha (PPARalpha) signaling pathway (AID 651778); details: PathHunter PPARalpha complementation, chemiluminescence, 6 h; max response: active compounds read high; further: % of control where 0% means no effect
Peroxisome proliferator-activated receptor alpha (Homo sapiens), sequence (Q07869 whole entry, looked up, the tested form may be a part): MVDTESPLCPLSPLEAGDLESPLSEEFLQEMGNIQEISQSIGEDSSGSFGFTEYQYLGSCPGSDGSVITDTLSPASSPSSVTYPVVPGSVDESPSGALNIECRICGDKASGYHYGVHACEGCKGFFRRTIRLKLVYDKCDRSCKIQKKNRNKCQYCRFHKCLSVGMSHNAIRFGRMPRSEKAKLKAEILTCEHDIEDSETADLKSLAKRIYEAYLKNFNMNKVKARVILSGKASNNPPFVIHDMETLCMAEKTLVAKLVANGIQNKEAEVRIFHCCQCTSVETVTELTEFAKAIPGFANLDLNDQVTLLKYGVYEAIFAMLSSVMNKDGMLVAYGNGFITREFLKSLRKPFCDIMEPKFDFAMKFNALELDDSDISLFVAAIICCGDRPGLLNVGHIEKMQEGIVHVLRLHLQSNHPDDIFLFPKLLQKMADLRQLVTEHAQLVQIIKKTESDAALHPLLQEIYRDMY
Method in brief: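 Enzyme-fragment complementation assay in which ligand-bound PPARalpha translocates and forms an active enzyme that generates chemiluminescence. Cells were plated overnight, exposed to compound for 6 hr at 37 C, and then given detection reagent for 60 min at room temperature.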

[20] = qHTS assay for small molecule agonists of the antioxidant response element (ARE) signaling pathway measured by Nrf2-dependant transcriptional activity - cell viability counter screen (AID 720653; active means well fitted curve in the direction sought with a large enough effect in the repeat runs; an effect the other way counts as inactive or inconclusive; further: on the % scale 0 is the no-effect control and ±100 the full control effect); details: ARE-bla HepG2 viability, CellTiter-Glo ATP luminescence, 16 h; max response: active compounds read low
Method in brief: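 ARE-bla HepG2 cells treated with compounds for 16 h at 37C; this counter screen measures viability as intracellular ATP by CellTiter-Glo luminescence after 30 min at room temperature.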

CN(C)c1ccc(Cc2ccc(N(C)C)cc2)cc1
inactive: Potency [1] > 92 µM | Potency [2] | Potency [3] | Potency [4] | outcome [5] | outcome [6] | outcome [7] | Potency [8] | outcome [9] | outcome [10] | Potency [11] | Potency [12] | Potency [13] | outcome [14] | Potency [15] | Potency [16] | Potency [17] | Potency [18] | max response [19] 1.98% and -1.9% | max response [20] -17.1% and 8.5%

Cc1ccc(C(=O)O)cc1[N+](=O)[O-]
inactive: Potency [1] > 92 µM | Potency [2] | Potency [3] | Potency [4] | outcome [5] | outcome [6] | outcome [7] | Potency [8] | outcome [9] | outcome [10] | Potency [11] | Potency [12] | Potency [13] | outcome [14] | Potency [15] | Potency [16] | Potency [17] | Potency [18] | max response [19] -2.73% | max response [20] -1.34%

Cc1ccc(N)cc1[N+](=O)[O-]
inactive: Potency [1] > 92 µM | Potency [2] | Potency [3] | Potency [4] | outcome [5] | outcome [6] | outcome [7] | Potency [8] | outcome [9] | outcome [10] | Potency [11] | Potency [12] | Potency [13] | outcome [14] | Potency [15] | Potency [16] | Potency [17] | Potency [18] | max response [19] -0.223% | max response [20] -10.7%

C1CCCNCC1
inactive: Potency [1] > 92 µM | Potency [2] | Potency [3] | Potency [4] | outcome [5] | outcome [6] | outcome [7] | Potency [8] | outcome [9] | outcome [10] | Potency [11] | Potency [12] | Potency [13] | outcome [14] | Potency [15] | Potency [16] | Potency [17] | Potency [18] | max response [19] 0.101% | max response [20] -5.98%

c1ccc(CSCc2ccccc2)cc1
inactive: Potency [1] > 92 µM | Potency [2] | Potency [3] | Potency [4] | outcome [5] | outcome [6] | outcome [7] | Potency [8] | outcome [9] | outcome [10] | Potency [11] | Potency [12] | Potency [13] | outcome [14] | Potency [15] | Potency [16] | Potency [17] | Potency [18] | max response [19] -0.51% | max response [20] -4.18%

O=C(OCc1ccccc1)c1ccccc1O
inactive: Potency [1] > 92 µM | Potency [2] | Potency [3] | Potency [4] | outcome [5] | outcome [6] | outcome [7] | Potency [8] | outcome [9] | outcome [10] | Potency [11] | Potency [12] | Potency [13] | outcome [14] | Potency [15] | Potency [16] | Potency [17] | Potency [18] | max response [19] -2.61% and -0.719% | max response [20] 4.39% and 10%
